Here are results for 39 compounds from PubChem BioAssay (NCATS).

Results filed as inconclusive are left out. Entries that show only a call come without a potency. A number with no mark means an inactive call. Active and inactive are the calls of the source. Calls follow the shape of the dose curve; as a rule, active = well fitted cell-killing curve with a large enough effect; inconclusive = small, poorly fitted or top-dose-only effect, or effect the other way; inactive = flat fitted curve, though single readings scatter.

The test system of one experiment is PA-1. In words: Primary qHTS to identify gynecologic anti-cancer compounds using libraries of approved drugs and bioactive compounds (AID 1345084). Also: nearly all actives have a fitted effect of over 55% in size. Conditions: Gynecologic cancer cell panel viability, ATPlite luminescence, 48 h; series mostly up to 57.5 µM. The method, boiled down:
(§1)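 48 h compound exposure at 37 C, 5% CO2; five-point qHTS. ATPlite luminescence readout of cell ATP.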
`CCCCOc1ccc(S(=O)(=O)n2c(C)nc3ccccc32)cc1`: the Potency entry was “inactive”.

Regarding `Cc1onc(-c2ccccc2)c1C(=O)N1CCN(c2ccc([N+](=O)[O-])cc2Cl)CC1`, the Potency result is “inactive”.

For the compound `C=C(CCC1C(C)(O)CCC2C(C)(C)C(O)CCC12C)C(O)CO` (stereo not drawn), the Potency result was “inactive”.

For the compound `C=C1[C@H]2CC[C@H](C(=O)O)[C@@]23CC[C@H](C3)C1(C)C`, the Potency result is “inactive”.

With `O=C(Nc1ccc(C(F)(F)F)cn1)N1CCN(c2ncccc2C(F)(F)F)CC1`, the Potency entry is “inactive”.

With `CN(C)C(=O)Nc1cc(-c2ccccc2)ccc1N(C)C`, the Potency result was “inactive”.

Take `COc1cc(CCc2ccc(OCC=C(C)C)cc2)cc(OC)c1OC`: the Potency entry was “inactive”.

For `O=S1(=O)CCN(Cc2cc(NCC3CCOCC3)c3[nH]c(-c4ccccc4)cc3c2)CC1`, the Potency result was “inactive”.

For `COc1ccc2[nH]c(=O)c3c(c2c1)OC(C)(C)C=C3`, the Potency result was “inactive”.

Regarding `O=C(O)C1=CO[C@@H](O[C@@H]2O[C@H](CO)[C@@H](O)[C@H](O)[C@H]2O)[C@@H]2C(CO)=CC[C@H]12`, the Potency entry is “inactive”.

As to `O=C(NCCCN1CCC2(CC1)OCc1ccccc12)[C@H]1CCCN1Cc1ccccc1`, the Potency entry was “inactive”.

Take `N#Cc1ccc(COC[C@H]2O[C@@H](n3c(NCc4ccc(Cl)c(Cl)c4)nc4c(N)ncnc43)[C@H](O)[C@@H]2O)cc1`: the Potency result is “inactive”.

As to `COC(=O)C[C@H]1[C@]2(C)C3=C(C)[C@H](c4ccoc4)C[C@H]3O[C@@H]2[C@H](O)C2[C@](C)(C(=O)OC)C=CC(=O)[C@@]21C` (stereo partly drawn), the Potency result was “inactive”.

As to `COc1ccncc1C(=O)NC(=O)Nc1ccc(-c2ccccc2)c(C(F)(F)F)c1`, the Potency result is “inactive”.

On to `COc1cc(C(=O)O)ccc1NC(=O)C1NC(CC(C)(C)C)C(C#N)(c2ccc(Cl)cc2F)C1c1cccc(Cl)c1F` (stereo not drawn), for which the Potency result was “inactive”.

Take `CC1(C)SCCN(S(=O)(=O)c2ccc(Oc3ccncc3)cc2)[C@H]1C(=O)NO`: the Potency result was “inactive”.

As for `CC1(C)CCCC2(C)C1C(OC(=O)/C=C/C=C/C=O)C=C1COC(=O)C12O` (stereo not drawn), the Potency entry was “inactive”.

Take `Cc1ccc(N2CCN(S(=O)(=O)N3CCCCC3)CC2)c(C)c1`: the Potency result is “inactive”.

Regarding `Nc1nc2c(s1)CCN(Cc1ccc(Cl)cc1)CC2`, the Potency result was “inactive”.

With `CCN(c1cc(-c2ccc(CN3CCOCC3)cc2)cc(C(=O)NCc2c(C)cc(C)[nH]c2=O)c1C)C1CCOCC1`, the Potency result is “inactive”.

With `CN1CCN(C2=Nc3ccccc3Nc3ccc(OS(=O)(=O)C(F)(F)F)cc32)CC1`, the Potency result was “inactive”.

On to `CC(C)C[C@H](CO)Nc1nc(S[C@@H](C)c2ccccc2)nc2nc(N)sc12`, for which the Potency result is “inactive”.

For the compound `C=C(C)C(=O)O[C@H]1/C(C=O)=C\CC/C(CO)=C/[C@H]2OC(=O)C(=C)[C@@H]2[C@@H]1OC`, the Potency result was “inactive”.

Turning to `O=C(COc1ccc2ccccc2c1Br)Nc1cccnc1`, the Potency result was “inactive”.

For `Cc1ccccc1CN1CCn2c1nc1c(c2=O)CN(Cc2ccccc2)CC1`, the Potency entry is “inactive”.

Consider `Cc1cccc(N2CCN(C(=O)c3cc(S(=O)(=O)N(C)C)ccc3N3CCCC3)CC2)c1C`, for which the Potency entry is “inactive”.

Regarding `COC(=O)CC[C@@H](C)C1CCC2C3CCC4C[C@H](OC(C)=O)CCC4(C)C3C[C@H](O)C21C` (stereo partly drawn), the Potency result is “inactive”.

Regarding `CN1CCc2cc3c(cc2C(=O)Cc2cc4c(cc2C1)OCO4)OCO3`, the Potency result is “inactive”.

For the compound `CC(=O)O[C@@H]1CC[C@@]2(C)C(CC[C@]3(C)C2[C@H](O)C=C2[C@H]4[C@@H](C)[C@H](C)CC[C@]4(C)CC[C@]23C)[C@@]1(C)C(=O)O` (stereo partly drawn), the Potency entry was “inactive”.

In the case of `C=C1C(=O)O[C@H]2C1CCC(C)=C1C(=O)C=C(C)[C@@]12O` (stereo partly drawn), the Potency entry was “inactive”.

With `CN(C)C(=O)C(=O)c1cn(C)c2cc(Cl)c(C(=O)N3CCC(Cc4ccc(F)cc4)CC3)cc12`, the Potency result was “inactive”.

Regarding `CC(C)(C)c1ccc(C(=O)Nc2cn3cc(-n4ccnc4)ccc3n2)cc1`, the Potency entry was “inactive”.

`CCCCCc1ccc(/C=C/C(=O)Nc2cc(Cl)ccc2C(=O)O)cc1`: the Potency result is “inactive”.

As to `Cc1cc(NC(=O)NCCN2CCC(O)(Cc3ccccc3)CC2)c2ccccc2n1`, the Potency entry is “inactive”.

Take `C=C1CC2OC(=O)C(=C)C2C(O)/C=C(\C)CCC1O` (stereo not drawn): the Potency entry is “inactive”.

As to `Cc1cc2c(cc1N1C(=O)c3cccc4c(CCCO)ccc(c34)C1=O)n(C)c(=O)n2C`, the Potency entry is “inactive”.

In the case of `O=C(Nc1cc(C(F)(F)F)ccc1N1CCCCC1)c1ccncc1`, the Potency entry is “inactive”.

For `COc1c(C)cc(NC(=O)c2nn(Cc3ccc(F)cc3)c3c2CN(C(=O)c2ccc[nH]2)C[C@]3(C)C(N)=O)cc1C`, the activity change, negative = cytotoxicity was 15.5% [at 11.6 µM].

Take `CC(C)c1ccc(NC(=O)Cn2cnc3c2c(=O)n(C)c(=O)n3C)cc1`: the Potency entry is “inactive”.

The test system of the next experiment is SKOV3. The experiment is described as above. Conditions: Gynecologic cancer cell panel viability, ATPlite luminescence, 48 h; series mostly up to 57.5 µM. The method, boiled down:
as §1
For `CCCCOc1ccc(S(=O)(=O)n2c(C)nc3ccccc32)cc1`, the Potency entry is “inactive”.

As for `Cc1onc(-c2ccccc2)c1C(=O)N1CCN(c2ccc([N+](=O)[O-])cc2Cl)CC1`, the Potency result is “inactive”.

Turning to `C=C(CCC1C(C)(O)CCC2C(C)(C)C(O)CCC12C)C(O)CO` (stereo not drawn), the Potency entry was “inactive”.

With `C=C1[C@H]2CC[C@H](C(=O)O)[C@@]23CC[C@H](C3)C1(C)C`, the Potency entry is “inactive”.

As to `O=C(Nc1ccc(C(F)(F)F)cn1)N1CCN(c2ncccc2C(F)(F)F)CC1`, the Potency entry was “inactive”.

For `CN(C)C(=O)Nc1cc(-c2ccccc2)ccc1N(C)C`, the Potency entry was “inactive”.

On to `COc1cc(CCc2ccc(OCC=C(C)C)cc2)cc(OC)c1OC`, for which the Potency entry was “inactive”.

Consider `O=S1(=O)CCN(Cc2cc(NCC3CCOCC3)c3[nH]c(-c4ccccc4)cc3c2)CC1`, for which the Potency entry is “inactive”.

Regarding `COc1ccc2[nH]c(=O)c3c(c2c1)OC(C)(C)C=C3`, the Potency entry was “inactive”.

For the compound `O=C(O)C1=CO[C@@H](O[C@@H]2O[C@H](CO)[C@@H](O)[C@H](O)[C@H]2O)[C@@H]2C(CO)=CC[C@H]12`, the Potency entry is “inactive”.

With `O=C(NCCCN1CCC2(CC1)OCc1ccccc12)[C@H]1CCCN1Cc1ccccc1`, the Potency result is “inactive”.

With `N#Cc1ccc(COC[C@H]2O[C@@H](n3c(NCc4ccc(Cl)c(Cl)c4)nc4c(N)ncnc43)[C@H](O)[C@@H]2O)cc1`, the Potency result was “inactive”.

With `COC(=O)C[C@H]1[C@]2(C)C3=C(C)[C@H](c4ccoc4)C[C@H]3O[C@@H]2[C@H](O)C2[C@](C)(C(=O)OC)C=CC(=O)[C@@]21C` (stereo partly drawn), the Potency entry was “inactive”.

Consider `COc1ccncc1C(=O)NC(=O)Nc1ccc(-c2ccccc2)c(C(F)(F)F)c1`, for which the Potency result is “inactive”.

Consider `COc1cc(C(=O)O)ccc1NC(=O)C1NC(CC(C)(C)C)C(C#N)(c2ccc(Cl)cc2F)C1c1cccc(Cl)c1F` (stereo not drawn), for which the Potency entry was “inactive”.

As to `CC1(C)SCCN(S(=O)(=O)c2ccc(Oc3ccncc3)cc2)[C@H]1C(=O)NO`, the Potency entry is “inactive”.

On to `CC1(C)CCCC2(C)C1C(OC(=O)/C=C/C=C/C=O)C=C1COC(=O)C12O` (stereo not drawn), for which the Potency entry was “inactive”.

On to `Cc1ccc(N2CCN(S(=O)(=O)N3CCCCC3)CC2)c(C)c1`, for which the Potency result was “inactive”.

With `Nc1nc2c(s1)CCN(Cc1ccc(Cl)cc1)CC2`, the Potency result was “inactive”.

On to `CCN(c1cc(-c2ccc(CN3CCOCC3)cc2)cc(C(=O)NCc2c(C)cc(C)[nH]c2=O)c1C)C1CCOCC1`, for which the Potency entry was “inactive”.

Consider `CN1CCN(C2=Nc3ccccc3Nc3ccc(OS(=O)(=O)C(F)(F)F)cc32)CC1`, for which the Potency result was “inactive”.

With `CC(C)C[C@H](CO)Nc1nc(S[C@@H](C)c2ccccc2)nc2nc(N)sc12`, the Potency result was “inactive”.

Turning to `C=C(C)C(=O)O[C@H]1/C(C=O)=C\CC/C(CO)=C/[C@H]2OC(=O)C(=C)[C@@H]2[C@@H]1OC`, the Potency entry is “inactive”.

For the compound `O=C(COc1ccc2ccccc2c1Br)Nc1cccnc1`, the Potency result is “inactive”.

With `Cc1ccccc1CN1CCn2c1nc1c(c2=O)CN(Cc2ccccc2)CC1`, the Potency entry is “inactive”.

Take `Cc1cccc(N2CCN(C(=O)c3cc(S(=O)(=O)N(C)C)ccc3N3CCCC3)CC2)c1C`: the Potency result was “inactive”.

Regarding `COC(=O)CC[C@@H](C)C1CCC2C3CCC4C[C@H](OC(C)=O)CCC4(C)C3C[C@H](O)C21C` (stereo partly drawn), the Potency result was “inactive”.

In the case of `CN1CCc2cc3c(cc2C(=O)Cc2cc4c(cc2C1)OCO4)OCO3`, the Potency result was “inactive”.

On to `CC(=O)O[C@@H]1CC[C@@]2(C)C(CC[C@]3(C)C2[C@H](O)C=C2[C@H]4[C@@H](C)[C@H](C)CC[C@]4(C)CC[C@]23C)[C@@]1(C)C(=O)O` (stereo partly drawn), for which the Potency entry is “inactive”.

Turning to `C=C1C(=O)O[C@H]2C1CCC(C)=C1C(=O)C=C(C)[C@@]12O` (stereo partly drawn), the Potency result is “inactive”.

As for `CN(C)C(=O)C(=O)c1cn(C)c2cc(Cl)c(C(=O)N3CCC(Cc4ccc(F)cc4)CC3)cc12`, the Potency result is “inactive”.

As for `CC(C)(C)c1ccc(C(=O)Nc2cn3cc(-n4ccnc4)ccc3n2)cc1`, the Potency result is “inactive”.

Consider `CCCCCc1ccc(/C=C/C(=O)Nc2cc(Cl)ccc2C(=O)O)cc1`, for which the Potency entry was “inactive”.

With `Cc1cc(NC(=O)NCCN2CCC(O)(Cc3ccccc3)CC2)c2ccccc2n1`, the Potency result is “inactive”.

With `C=C1CC2OC(=O)C(=C)C2C(O)/C=C(\C)CCC1O` (stereo not drawn), the Potency result was “inactive”.

`Cc1cc2c(cc1N1C(=O)c3cccc4c(CCCO)ccc(c34)C1=O)n(C)c(=O)n2C`: the Potency entry was “inactive”.

In the case of `O=C(Nc1cc(C(F)(F)F)ccc1N1CCCCC1)c1ccncc1`, the Potency result was “inactive”.

`COc1c(C)cc(NC(=O)c2nn(Cc3ccc(F)cc3)c3c2CN(C(=O)c2ccc[nH]2)C[C@]3(C)C(N)=O)cc1C`: the activity change, negative = cytotoxicity is -24.2% [at 11.6 µM].

Consider `CC(C)c1ccc(NC(=O)Cn2cnc3c2c(=O)n(C)c(=O)n3C)cc1`, for which the Potency entry is “inactive”.
